# Compound activity from PubChem.
# Compounds with a hit are over-represented: about 1.8% of the library has one in this group of screens.
# Myeloid diff MLP: compounds promoting myeloid differentiation. ER-HoxA9 myeloid progenitors, lysozyme-GFP differentiation, flow cytometry. calls only at 10 µM. actives 1% (n = 360,000);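 active = normalized GFP-positive differentiation at or above the plate's own cutoff, the solvent-only control mean plus 3 SD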;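 also: cells exposed to compound for four days before flow analysis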
# LAP4-GFP MLPCN: modulators of TOR pathway LAP4-GFP in S. cerevisiae | AID 2023 | S. cerevisiae LAP4-GFP multiplex, flow cytometry GFP, 3 h; median GFP as percent of DMSO wells | GFP response vs DMSO, % at 10 µM | actives 0.34% (n = 320,000);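 active = GFP response vs DMSO above a set limit, about the screen mean plus 3 SD, cut at about 150% in these data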
# CIT2 TOR yeast: alters CIT2-GFP fluorescence in TOR pathway yeast screen; actives 0.065% (n = 320,000); GFP response vs DMSO, % at 10 µM; S. cerevisiae CIT2-GFP strain, flow cytometry, 3 h; 100 means same as DMSO wells; AID 2029;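 active = GFP response relative to DMSO above a set limit, near the screen mean plus 3 SD, cut at about 150% in these data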;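 also: ratio of well median GFP fluorescence to mean of DMSO wells on the plate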
# AGP1-GFP MLPCN: alters AGP1-GFP fluorescence in TOR pathway yeast screen; actives 0.02% (n = 320,000); S. cerevisiae AGP1-GFP multiplex flow cytometry, 3 h; GFP as percent of DMSO wells; AID 2066; GFP response vs DMSO, % at 10 µM;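 active = GFP response relative to DMSO above a set limit, near screen average plus 3 SD, cut at about 150% in these data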;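 also: median GFP channel fluorescence of the gated AGP1 strain per well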
# RPL19A TOR yeast: alters RPL19A-GFP fluorescence in TOR pathway yeast screen. S. cerevisiae RPL19A-GFP strain, flow cytometry, 3 h; stronger effect = lower value. percent response vs DMSO, % at 10 µM. actives 0.3% (n = 330,000). AID 2025;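 active = percent response vs DMSO below 50%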;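 also: median channel GFP fluorescence of the barcoded RPL19A-GFP strain; lower means less RPL19A-GFP as with rapamycin TOR inhibition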
# MEP2-GFP yeast: yeast TOR pathway MEP2-GFP modulation; GFP response vs DMSO, % at 10 µM; AID 2016; actives 0.51% (n = 330,000); S. cerevisiae MEP2-GFP strain, flow cytometry GFP, 3 h; 100% = DMSO control level;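 active = GFP response versus DMSO above a set limit, roughly screen mean plus 3 SD, cut at about 180% in these data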;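 also: median GFP fluorescence of the barcode-gated MEP2-GFP cells per well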
# Myeloid diff CP1: compounds promoting myeloid differentiation; shares compounds with Myeloid diff MLP; AID 651706; ER-HoxA9 myeloid progenitors, GFP/Mac1 double-positive flow; actives 2% (n = 2,300); calls only;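 active = share of green or green-and-red cells above 9 and 9% in run 1 or 4 and 3% in run 2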
# GFP autofluor: compound fluorescence in myeloid differentiation counter-screen; shares compounds with Myeloid diff MLP; ER-HoxA9 myeloid progenitors, no estrogen, GFP autofluorescence flow cytometry; vehicle wells 0%, positive control 100%; fluorescence response, % (concentration not given with the values); actives 7.4% (n = 2,300); AID 651707;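 active = over 5% cells positive for green fluorescent reporter, or over 2% positive for both it and APC stain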
# Numbers stand for hits; i = inactive; ? = inconclusive; nt = not tested or not shown; + = active, no number; [ ] = dose if it differs, or a comment.
SMILES,Myeloid diff MLP,LAP4-GFP MLPCN,CIT2 TOR yeast,AGP1-GFP MLPCN,RPL19A TOR yeast,MEP2-GFP yeast,Myeloid diff CP1,GFP autofluor
Cc1c(C(=O)O)sc2nc3n(c(=O)c12)CCC(C)CC3 (stereo unspecified),+,i,i,i,i,i,i,i
COc1cccc(CNCCc2c[nH]c3ccccc23)c1OCc1ccc(F)cc1,i,i,i,i,i,i,nt,nt
COc1ccc(C2C3=C(CC(C)(C)CC3=O)N(C)C3=C2C(=O)CC(C)(C)C3)cc1OC,i,i,i,i,i,i,nt,nt
CN1CCc2c(sc(/N=C/c3c[nH]c4ccccc34)c2C#N)C1,+,i,i,i,i,i,i,16
Cc1ccc(CNC(=O)[C@H](C)NC(=O)C2CCN(C(=O)[C@@H]3CCCN3C(=O)OC(C)(C)C)CC2)cc1,+,i,i,i,i,i,i,i
COC(=O)c1cc(NC(=O)Cc2coc3cc(OC)ccc23)cc(C(=O)OC)c1,i,nt,i,i,i,i,nt,nt
C/C(=N\NC(=O)C1CCCN(S(=O)(=O)c2ccccc2)C1)c1ccccn1 (stereo unspecified),nt,i,i,i,i,i,i,i
O=C(c1ccc2c(=O)n3c(nc2c1)CCCCC3)N1CCN(c2ccc(Cl)cc2)CC1,i,i,i,i,i,i,i,i
Cc1ccc(N2CC(C(N)=O)CC2=O)cc1 (stereo unspecified),i,i,nt,i,i,i,nt,nt
COc1ccc2c(CC(=O)N[C@@H](Cc3ccccc3)C(=O)O)cc(=O)oc2c1,nt,i,i,i,i,i,nt,nt
CC(C)C(=O)Nc1cccc(NC(=O)CCN2C(=O)c3ccccc3S2(=O)=O)c1,i,i,i,i,i,i,i,i
CC1CN(c2sc(S(C)(=O)=O)nc2S(=O)(=O)c2ccc(Cl)cc2)CC(C)O1 (stereo unspecified),i,i,i,i,i,i,i,i
COc1ccccc1Cc1c(C(C)(C)C)nc2c3ccccc3ccn12,+,nt,nt,nt,nt,nt,i,i
C[C@@H]1CN([C@@H](C)CO)C(=O)c2cccc(NS(C)(=O)=O)c2O[C@H]1CN(C)Cc1ccc(Oc2ccccc2)cc1,i,i,i,i,i,i,i,i
Cc1ccc(NC(=O)CN(C)C(=O)CSc2ncc(C(F)(F)F)cc2Cl)cc1,i,i,i,i,i,i,nt,nt
CSc1cccc(NC(=O)CN2C(=O)c3ccccc3S2(=O)=O)c1,i,i,i,i,i,i,i,i
COc1ccc(CNC(=O)CSc2nc(-c3ccccc3)cc(-c3cccs3)c2C#N)cc1,i,i,i,i,i,i,nt,nt
COc1cc2oc(=O)cc(-c3ccc(-c4ccc(C#N)cc4)cc3)c2c(OC)c1OC,i,nt,nt,nt,nt,nt,i,i
O=C(Nc1ncc(S(=O)(=O)c2ccc([N+](=O)[O-])cc2)s1)c1ccccc1F,+,i,i,i,i,i,i,i
Cc1ccc(O)c(NC(=O)CSc2ccc(Cl)cc2)c1,i,i,i,i,i,i,i,i
Nc1ccc(NC(=O)c2ccccc2)c2c1C(=O)c1ccccc1C2=O,i,i,i,i,i,i,i,i
CCC(C)c1ccccc1OCC(=O)NN1C(=O)c2ccccc2C1=O (stereo unspecified),i,i,i,i,i,i,nt,nt
NC(=O)c1ccc(NC(=O)CC23CC4CC(CC(Br)(C4)C2)C3)cc1,nt,i,i,i,i,i,nt,nt
CN1CCc2c(sc(/N=C/c3c[nH]c4ccccc34)c2C(N)=O)C1,+,nt,nt,nt,i,576[may fluoresce violet],i,i
Cc1noc(C)c1COc1cccc(C(=O)OCCOc2ccc(F)cc2)c1,i,i,i,i,i,i,nt,nt
SMILES,Myeloid diff MLP,LAP4-GFP MLPCN,CIT2 TOR yeast,AGP1-GFP MLPCN,RPL19A TOR yeast,MEP2-GFP yeast,Myeloid diff CP1,GFP autofluor
Cc1cc(Nc2ccccc2)c2c([N+](=O)[O-])ccc(C)c2n1,i,i,i,i,i,i,i,i
CCOc1ccccc1C(=O)N1CCN(c2cccc(Cl)c2)CC1,i,i,i,i,i,i,i,i
COc1ccc(NC(=O)c2cc3c(CO)cnc(C)c3oc2=Nc2cccc(C)c2)c(OC)c1,i,nt,nt,nt,nt,nt,nt,nt
O=C(Nc1cccc(S(=O)(=O)N2CCCCC2)c1)C1CCCC1,i,i,i,i,i,i,nt,nt
CC(C)[C@H](NC(=O)[C@@H]1Cc2ccccc2CN1C(=O)OC(C)(C)C)C(=O)NCC1CCC(C(=O)O)CC1 (stereo partly specified),i,i,i,i,i,i,nt,nt
O=C(NCC1CCCO1)c1ccc(NS(=O)(=O)c2cccc([N+](=O)[O-])c2)cc1 (stereo unspecified),i,i,i,i,i,i,nt,nt
Cc1cccc(N(C(=O)CNC(=O)c2cccs2)C(C(=O)NC2CCCC2)c2cccnc2)c1 (stereo unspecified),i,i,i,i,i,i,i,i
COc1ccc2c(c1OC)C(=O)N1C2SC(C)(C)[C@H]1C(=O)NCCCOC(C)C (stereo partly specified),i,i,i,i,i,i,nt,nt
COc1ccc(-n2c(N)c(C(=O)NCC3CCCO3)sc2=S)cc1 (stereo unspecified),+,i,i,i,i,i,i,i
Cc1ccc([C@@H]2C[C@H]3[C@@H](CN2S(=O)(=O)c2ccc(C)cc2)C(=O)C[C@@H](c2ccccc2)N3S(=O)(=O)c2ccc(C)cc2)cc1,i,nt,nt,nt,nt,nt,nt,nt
NNC(=O)Cn1c(-c2ccccn2)nc2ccccc21,i,i,i,i,i,i,nt,nt
C=CCNC(=O)c1ccccc1NC(=O)c1ccccc1,i,i,i,i,i,i,i,i
O=C(O)CCCN1C(=O)/C(=C\c2ccc(-c3nc4ccccc4s3)o2)SC1=S,+,i,i,i,i,i,i,i
C=CCNC(=O)C1CCCN(S(C)(=O)=O)C1 (stereo unspecified),i,i,i,i,i,i,i,i
Cc1cc(C(=O)C(=O)N(C)C)c(C)n1-c1ccc(Cl)cc1,i,i,i,i,i,i,nt,nt
Cc1cccc(-n2c(CNC(=O)COc3ccccc3)nnc2SCC(=O)Nc2nccs2)c1,i,i,i,i,i,i,i,5.4
CCOC(=O)c1c(-c2ccc(OC)cc2)csc1NC(=O)CSc1ncnc2sccc12,i,i,i,i,i,i,i,i
O=C1c2cccc3c(N4CCCCC4)ccc(c23)C(=O)N1c1cccc(O)c1,+,i,i,i,i,i,i,i
CCOC(=O)c1c(NC(=O)C(C)OC(=O)c2ccc(NC(=O)CC#N)cc2)sc2c1CCCC2 (stereo unspecified),+,i,?,i,i,i,i,i
Cc1ccc(-n2nnnc2CNC(=O)c2ccc(Br)o2)cc1C,i,i,i,i,i,i,nt,nt
Nc1c2c(nc3ccccc13)CCCC2,i,i,i,i,i,i,nt,nt
